Screening data from PubChem.
ELG1 genotox: qHTS screen for small molecules that induce genotoxicity in human embryonic kidney (HEK293T) cells expressing luciferase-tagged ELG1 | HEK293T ELG1-luciferase reporter, luminescence, 16 h | Potency, µM (titrated, usually from 46 µM), for inactives: at the highest dose activity change, positive = activation, actives largely listed as activators | 1.3% of 330,000 active | AID 504466, 2011; further: % of control where 0% means no effect; nearly all actives have a fitted effect of over 60% in size
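HEK293T cells expressing luciferase-tagged ELG1 were treated with compound or DMSO for 16 hr at 37°C. Luciferase activity was then read after 30 min with ONE-Glo at room temperature; rising signal flags genetic stress.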
Rab9 prom act: qHTS Assay for Rab9 Promoter Activators | Huh7 Rab9 promoter-luciferase reporter, luminescence, 24 h | Potency, µM (series often up to 9.22 µM), without a hit: at the highest dose activation, negative = inhibition, usual class: activators | 2.8% of 320,000 active | AID 485297, 2010; further: % of control where 0% means no effect; nearly all actives have a fitted effect of over 60% in size
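Steps: seed 1500 Huh7 Rab9-luc cells per well, rest 2 h at 37 °C; add compound in DMSO; incubate 24 h; add luciferase reagent, 10 min ambient; read luminescence.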
Luc counter: Counterscreen for Luciferase (Kinase-Glo TM) Inhibition; Potency, µM (top dose mostly 38.3 µM), for the others: at the highest dose activity change, negative = inhibition, usual class: inhibitors; Kinase-Glo luciferase, ATP luminescence, 8 min; AID 1379, 2008; 0.28% of 200,000 active; further: on the % scale 0 is the no-effect control and ±100 the full control effect; nearly all actives have a fitted effect of over 60% in size
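Compound is pinned into ATP-containing buffer (10 uM ATP, imidazole pH 7.2, 7 mM MgCl2). Kinase-Glo luciferase reagent is then added. Light output is recorded following an 8-min room-temperature incubation.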
FLuc counter: qHTS profiling assay for firefly luciferase inhibitor/activator using purifed enzyme and Km concentrations of substrates (counterscreen for miR-21 project); purified FLuc, Km substrates, luminescence inhibition; Potency, µM (top dose mostly 57.5 µM), for inactives: at the top dose activity change, negative = inhibition, most hits filed as inhibitors; 6.9% of 360,000 active; AID 588342, 2011;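 further: plate controls were vehicle for no effect and reference inhibitor for full effect; nearly all actives have a fitted effect of over 55% in size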
Target sequence (P08659 whole entry, looked up): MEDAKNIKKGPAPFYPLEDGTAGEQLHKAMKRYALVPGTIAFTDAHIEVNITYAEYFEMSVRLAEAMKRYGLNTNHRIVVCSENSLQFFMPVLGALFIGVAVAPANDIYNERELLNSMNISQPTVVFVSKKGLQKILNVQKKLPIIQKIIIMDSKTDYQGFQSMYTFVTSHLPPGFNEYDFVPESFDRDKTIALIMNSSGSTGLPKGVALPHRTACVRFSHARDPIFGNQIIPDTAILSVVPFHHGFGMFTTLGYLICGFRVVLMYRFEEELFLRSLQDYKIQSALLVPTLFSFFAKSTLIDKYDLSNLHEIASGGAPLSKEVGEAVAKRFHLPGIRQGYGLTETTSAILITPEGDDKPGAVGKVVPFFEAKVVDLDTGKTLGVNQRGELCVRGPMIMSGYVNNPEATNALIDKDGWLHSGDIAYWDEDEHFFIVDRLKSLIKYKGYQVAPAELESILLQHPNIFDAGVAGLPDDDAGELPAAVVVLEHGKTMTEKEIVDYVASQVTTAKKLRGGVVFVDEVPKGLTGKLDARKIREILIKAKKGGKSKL
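Purified P. pyralis luciferase, 10 nM final, with Km-level 10 uM D-luciferin and 10 uM ATP in 50 mM Tris acetate pH 7.5, 10 mM Mg acetate, 0.01% Tween-20, 0.05% BSA; 6-point qHTS titration about 60 µM downward; luminescence read.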
SMN2 splice enh: qHTS Assay for Enhancers of SMN2 Splice Variant Expression; 2.8% of 210,000 active; AID 1458, 2008; Potency, µM (doses to about 46.1 µM), without a hit: at the highest dose activity change, positive = activation, usual class: activators; HEK293 SMN2-luciferase splicing reporter, luminescence, 30-36 h; further: % of control where 0% means no effect; nearly all actives have a fitted effect of over 55% in size
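HEK293 cells carry an SMN2 minigene-luciferase reporter in which exon 7 inclusion puts luciferase in frame. Cells were seeded at 2000 cells/well, attached for 10-12 hours, then exposed to compounds for 30-36 hours at 37C before ONE-Glo luminescence.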
NPC1 prom act: qHTS Assay for NPC1 Promoter Activators | AID 485313, 2010 | Huh7 NPC1 promoter luciferase reporter, 24 h | Potency, µM (titrated, usually from 9.22 µM), without a hit: top-dose activation, most hits filed as activators | 2.4% of 320,000 active; further: % of control where 0% means no effect; nearly all actives have a fitted effect of over 60% in size
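Cells: Huh7 expressing luciferase under the NPC1 promoter, 1500/well. Seeded 2 h, compound added, incubated 24 h at 37 °C. Luciferase reagent, 10 min ambient, then luminescence.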
Active calls of the source: *; u = inconclusive; x = no result given; [ ] = remark or other dose. A selection: hits, their analogues and other compounds. The true share with any hit is near 7.5%. The call rests on the fitted dose curve; in most records, active means well fitted curve in the direction sought with a large enough effect; inconclusive means small, poorly fitted or top-dose-only effect, or another doubt; inactive means no such curve, though single readings can be large; an effect the other way counts as inactive or inconclusive. Potency means the concentration at half of the fitted maximal effect.

SMILES	ELG1 genotox	Rab9 prom act	Luc counter	FLuc counter	SMN2 splice enh	NPC1 prom act
COc1c(C)cc(Br)cc1C(=O)Nc1ccc(N2CCN(S(C)(=O)=O)CC2)cc1	6.1%	-0.9%[1.84 µM]	-2.0%	2.1%	-0.4%	-5.4%
CSc1ncc(C(=O)Nc2ccccc2C(=O)c2ccccc2)c(C)n1	x	x	x	2.1%	x	x
COc1ccc(Br)cc1C1Nc2cccc3cccc(c23)N1	u	22.5%	x	-19.6%	x	u
Cc1nn(-c2ccccc2)c(Cl)c1/C=N/Nc1nc2ccccc2n1C	7.8%	u	-28.4%	2.39µM*	11.2µM*	3.55µM*
Cc1ccc(NC(=O)CN(C)C(=O)c2cc(S(=O)(=O)N(C)C)ccc2N2CCCC2)cc1	-0.4%	0.5%	x	2.9%	x	-0.9%
COc1ccc(OC)c(NC(=O)CSc2ccnc(=O)[nH]2)c1	x	x	x	7.0%	x	x
CCOC(=O)c1sc(NC(=O)Nc2ccccc2F)nc1C	0.259µM*	0.447µM*	-7.5%	0.169µM*	-58.9%	u
COCc1cc(=O)n2[nH]c(-c3ccccc3)cc2n1	u	22.0%	-6.1%	19µM*	11.5%	16.2%
COCC1CCCCC1OS(N)(=O)=O (stereo not given)	3.6%	2.3%	x	-1.3%	x	2.2%
COc1ccc(/C=C/C(=O)Nc2ccc(OC)cc2[N+](=O)[O-])cc1	5.0%	0.9%	-0.5%	-2.6%	1.8%	-2.6%
O/N=C/c1cc(Br)cc(Br)c1OCc1ccccc1	0.7%	-7.5%	-4.7%	3.9%	-19.7%	-8.5%
COc1ccc(C(C(=O)NCc2ccc(F)cc2)N(C(=O)c2csnn2)C2CC2)cc1 (stereo not given)	-5.1%	0.3%	x	2.1%	x	-1.4%
Cc1cc(O)c(Sc2ncn[nH]2)cc1NS(=O)(=O)c1ccc(Cl)cc1	-1.0%	1.6%	x	4.4%	x	-0.4%
O=C(NCCc1ccc(F)cc1)c1ccncc1	10.9%	21.9%	x	-3.2%	x	3.2%
Cc1ccc(SCc2nc3ccccc3n2CC(=O)Nc2ccccc2)cc1	-0.5%	3.9%	-7.6%	15.1µM*	5.7%	-3.1%
CC(NC(=O)c1ccccc1)C(=O)OCC(=O)c1ccc(Br)cc1 (stereo not given)	6.1%	17.3%	x	-9.9%	x	-1.8%
O=[N+]([O-])c1cc(/C=N/O)ccc1Oc1ccccc1Cl	u	-3.5%[1.84 µM]	0.8%	19µM*	1.4%	8.9%
Clc1ccc2nc(-c3ccc4c(c3)OCO4)cn2c1	u	0.126µM*	u	0.12µM*	x	0.316µM*
Cn1c(=NC(=O)c2ccco2)sc2ccccc21	4.11µM*	u	u	2.69µM*	4.47µM*	u
CCN(C(=O)COC(=O)c1cccnc1Nc1ccccc1F)C1CCS(=O)(=O)C1 (stereo not given)	8.8%	u	10µM*	u	u	u
CC(NC(=O)c1cccc(S(=O)(=O)N2CCN(Cc3ccccc3)CC2)c1)c1ccc(Br)cc1 (stereo not given)	-4.7%	-2.1%	x	-1.6%	x	-0.1%
Cn1/c(=N\NC(=O)c2ccccc2Cl)sc2ccccc21	-3.4%	u	3.2%	16.9µM*	u	u
O=C(N/N=C/c1ccsc1)c1cc(-c2cccs2)nc2ccccc12	-4.0%	-5.0%	-4.2%	9.53µM*	u	-12.0%
COCCCn1c(SCC(=O)Nc2ccc(C)cc2)nc2ccccc2c1=O	12.9%	18.4%	-5.6%	23.9µM*	x	12.8%
COC(=O)C(c1ccccc1Cl)N1CCc2sccc2C1 (stereo not given)	x	x	2.0%[39.9 µM]	x	-4.2%	x
SMILES	ELG1 genotox	Rab9 prom act	Luc counter	FLuc counter	SMN2 splice enh	NPC1 prom act
Fc1ccc(-c2nc(-c3cccs3)[nH]c2-c2ccc(F)cc2)cc1	-5.1%	-1.2%	-0.1%	-4.6%	-32.7%	0.8%
CCN1c2ccccc2-n2cccc2C12CCN(C(=O)Nc1ccccc1Br)CC2	x	x	x	-10.6%	x	x
Cc1cccc(C(=O)NC2CCCCCCC2)c1	u	4.47µM*	x	12µM*	x	3.98µM*
O=C(Nc1ccc(OCc2ccccc2)cc1)c1cccs1	u	4.47µM*	x	16.9µM*	x	2.82µM*
Cc1csc(=O)n1CCC(=O)OCC(=O)Nc1ncc(Cl)cc1Cl	5.6%	-5.3%	x	3.1%	x	-1.7%
COc1ccc(OCc2cc(C(=O)N(C)C3CCOC3)no2)c(Cl)c1 (stereo not given)	12.4%	8.8%	x	u	x	2.3%
Cc1nc(-c2ccc(NC(=O)c3ccccc3Br)cc2)cs1	u	2.82µM*	-2.3%	6.01µM*	15.8µM*	u
Cc1ccc(-c2nc3ccccc3[nH]2)s1	u	0.631µM*	12.6µM*	3.01µM*	7.08µM*	1.58µM*
COc1ccc(NC(=O)/C(C#N)=C/c2ccc(-c3ccc(Cl)c(C(=O)O)c3)o2)cc1	u	3.55µM*	x	0.477µM*	x	u
COc1ccc(N=Nc2nc(-c3ccccc3)c(-c3ccccc3)[nH]2)cc1	-8.3%	-3.6%	-0.9%	9.53µM*	1.7%[1.84 µM]	-0.1%
COc1cccc(C(=O)/C=C/Nc2cccc(O)c2)c1	2.31µM*	u	u	0.213µM*	-6.3%	u
O=C(COCc1cc(-c2ccc3c(c2)OCO3)on1)NCc1ccc(F)cc1	x	x	x	1.2%	x	x
C/C=C\C=C/C(=O)Nc1cccc(C2=NOC3(C2)C[C@@H](C(N)=O)N(C(=O)/C=C/C=C\C)C3)c1 (stereo not given in full)	6.1%	5.0%	x	19µM*	x	8.2%
O=C(c1cc(-c2ccc3c(c2)OCO3)on1)N1CCN(c2ccccc2)CC1	u	u	-21.2%	3.79µM*	-27.2%	2.82µM*
COCCNCc1ccccc1[N+](=O)[O-]	2.5%	-5.6%	x	-0.9%	x	0.6%
O=C(Nc1ccc(-c2n[nH]c(=S)o2)cc1)c1ccccc1	7.6%	6.8%	x	8.49µM*	x	10.5%
COc1cccc(NC(=O)CN(C)C(=O)c2cc(-c3cccc(Br)c3)nc3ccccc23)c1	-25.4%	2.0%	x	u	x	1.0%
CCN(CC)S(=O)(=O)c1ccc2c(c1)N(CC(=O)N(C)Cc1ccccc1)C(=O)CO2	x	x	x	-7.6%	-10.1%	x
CC(=O)Nc1ccc(NS(=O)(=O)c2c(Cl)cccc2Cl)cc1	-0.1%	-2.7%	x	4.8%	x	-0.8%
COc1ccc(OCc2cc(C(=O)N[C@H]3CCCCNC3=O)no2)c(Cl)c1	u	u	x	10.7µM*	x	u
Cc1cccc(N(C(=O)CNC(=O)c2ccco2)C(C(=O)NC2CCCC2)c2ccncc2)c1C (stereo not given)	3.0%	-0.5%	x	1.4%	x	-7.4%
N#C/C(=C\c1ccccc1C(=O)O)c1nc2ccccc2[nH]1	1.2%	-2.9%[1.84 µM]	x	-15.7%	x	-1.6%
CC(C)(C)C(=O)OCc1cn(-c2ccc(Cl)cc2)nn1	u	10.8%	-4.1%	15.1µM*	0.4%	u
